PubChem BioAssay
Values without a mark were called inactive. For some of these results: Entries with a potency or affinity are not part of this list. Activity calls are given as the source filed them. Unless noted, the rule behind the calls is not given here.

Columns and labels:
[1] = antimalarial activity against Dd2 strain (AID 2302;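 active = growth inhibition above 50% at the single 2 µM test dose, taken to imply half-maximal potency below 2 µM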;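 note: 0% = DMSO untreated growth and 100% = chloroquine plus artemisinin killed control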); details: P. falciparum Dd2 in RBCs, LDH growth readout, 72 h; at 2 µM; hits give high values
[2] = HepG2 cytotoxicity, primary screen, cytotoxicity control for P. falciparum antimalarial project, cell-based, ATP luminescence (AID 2303;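 active = inhibition above 50%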;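 note: 0% = DMSO wells and 100% = digitonin-killed cells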); details: HepG2 viability, 24-48 h, at 10 µM, hits give high values
[3] = target: L-lactate dehydrogenase (Plasmodium falciparum (isolate CDC / Honduras)) (UniProt Q27743); assay: PfLDH activity inhibition – cell lysate, 3D7 strain, counter-screen for P. falciparum growth inhibition project (AID 2304);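 note: 0% = vehicle and 100% = reference inhibitor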; details: P. falciparum 3D7 crude extract, LDH APAD/NBT absorbance; at 2 µM; hits give high values
[4] = inhibition of 3D7 malaria parasite growth – strain 3D7 (AID 2306);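 note: 0% = DMSO wells and 100% = chloroquine plus artemisinin control wells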; details: P. falciparum 3D7 erythrocytic growth, LDH absorbance, 72 h; at 2 µM; hits give high values
[5] = target: Calcium-dependent protein kinase 1 (Plasmodium falciparum (isolate 3D7)) (UniProt P62344); assay: PfCDPK1 kinase inhibitors, biochemical, TCAMS library (AID 1159585; cut-off not given, nearly all actives have IC50 up to about 0.98 µM;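 note: inhibitors leave more ATP so luminescence rises with inhibition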); details: recombinant PfCDPK1, Kinase-Glo ATP depletion luminescence
[6] = target: Plasmodium falciparum protein kinase 6 (PK6, PF3D7_1337100) (UniProt Q8IDW1); assay: PfPK6 kinase inhibitors, biochemical, TCAMS library (AID 1159586); details: recombinant PfPK6, Kinase-Glo ATP depletion luminescence
[7] = target: Protein kinase 7 (PK7), Plasmodium falciparum 3D7 (PF3D7_0213400) (UniProt Q7YTF7); assay: inhibition of Plasmodium PK7 catalytic activity – biochemical, TCAMS antimalarial set, Kinase-Glo luminescence (AID 1159587); details: recombinant PfPK7, Kinase-Glo ATP depletion luminescence
[8] = target: Calcium-dependent protein kinase 4 (Plasmodium falciparum (isolate 3D7)) (UniProt Q8IBS5); assay: PfCDPK4 kinase inhibitors, biochemical, TCAMS library (AID 1159588; cut-off not given, nearly all actives have IC50 up to about 0.91 µM); details: recombinant PfCDPK4, Kinase-Glo ATP depletion luminescence
Calcium-dependent protein kinase 4 (Plasmodium falciparum (isolate 3D7)), sequence (Q8IBS5 whole entry, looked up): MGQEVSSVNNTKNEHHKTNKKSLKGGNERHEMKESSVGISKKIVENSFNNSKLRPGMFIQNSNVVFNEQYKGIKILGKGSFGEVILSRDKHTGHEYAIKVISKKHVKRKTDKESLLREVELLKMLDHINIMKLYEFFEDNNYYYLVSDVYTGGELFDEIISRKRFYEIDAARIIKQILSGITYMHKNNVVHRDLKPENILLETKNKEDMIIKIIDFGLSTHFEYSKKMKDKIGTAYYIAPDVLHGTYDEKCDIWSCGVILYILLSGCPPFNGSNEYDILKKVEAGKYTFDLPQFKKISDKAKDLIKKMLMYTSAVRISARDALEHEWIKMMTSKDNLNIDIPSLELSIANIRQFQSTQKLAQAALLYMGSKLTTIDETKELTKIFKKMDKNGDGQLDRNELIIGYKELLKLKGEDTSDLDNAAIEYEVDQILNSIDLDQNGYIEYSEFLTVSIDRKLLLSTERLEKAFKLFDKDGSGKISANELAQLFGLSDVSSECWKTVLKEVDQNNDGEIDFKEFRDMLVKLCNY

Plasmodium falciparum protein kinase 6 (PK6, PF3D7_1337100), sequence (Q8IDW1 1-305): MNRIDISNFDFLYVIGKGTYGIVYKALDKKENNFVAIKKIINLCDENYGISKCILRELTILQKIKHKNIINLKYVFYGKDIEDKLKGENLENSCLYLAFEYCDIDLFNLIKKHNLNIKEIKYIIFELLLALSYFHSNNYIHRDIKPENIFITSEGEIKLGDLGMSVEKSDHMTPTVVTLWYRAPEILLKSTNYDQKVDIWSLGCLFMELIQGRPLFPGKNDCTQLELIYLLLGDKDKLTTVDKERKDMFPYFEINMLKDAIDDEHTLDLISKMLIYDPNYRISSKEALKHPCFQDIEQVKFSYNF
Protein kinase 7 (PK7), Plasmodium falciparum 3D7 (PF3D7_0213400), sequence (Q7YTF7 1-343): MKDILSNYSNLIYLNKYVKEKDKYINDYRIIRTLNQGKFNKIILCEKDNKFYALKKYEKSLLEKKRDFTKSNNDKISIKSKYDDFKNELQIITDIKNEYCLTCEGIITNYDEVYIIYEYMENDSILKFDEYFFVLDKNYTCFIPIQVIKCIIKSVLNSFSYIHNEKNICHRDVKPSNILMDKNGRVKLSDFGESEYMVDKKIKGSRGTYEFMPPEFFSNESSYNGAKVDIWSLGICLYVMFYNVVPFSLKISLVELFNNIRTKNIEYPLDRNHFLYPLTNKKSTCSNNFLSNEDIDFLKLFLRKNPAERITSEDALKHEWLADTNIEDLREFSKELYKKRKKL
L-lactate dehydrogenase (Plasmodium falciparum (isolate CDC / Honduras)), sequence (Q27743 whole entry, looked up): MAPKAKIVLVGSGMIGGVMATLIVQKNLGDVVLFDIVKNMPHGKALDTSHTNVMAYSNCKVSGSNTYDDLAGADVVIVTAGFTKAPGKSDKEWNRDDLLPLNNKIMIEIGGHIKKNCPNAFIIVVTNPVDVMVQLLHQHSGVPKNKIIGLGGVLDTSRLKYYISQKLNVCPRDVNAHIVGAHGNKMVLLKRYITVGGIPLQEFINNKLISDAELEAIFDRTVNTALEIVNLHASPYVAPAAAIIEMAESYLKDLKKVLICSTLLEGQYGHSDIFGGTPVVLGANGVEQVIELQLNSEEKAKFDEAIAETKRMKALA
Calcium-dependent protein kinase 1 (Plasmodium falciparum (isolate 3D7)), sequence (P62344 whole entry, looked up): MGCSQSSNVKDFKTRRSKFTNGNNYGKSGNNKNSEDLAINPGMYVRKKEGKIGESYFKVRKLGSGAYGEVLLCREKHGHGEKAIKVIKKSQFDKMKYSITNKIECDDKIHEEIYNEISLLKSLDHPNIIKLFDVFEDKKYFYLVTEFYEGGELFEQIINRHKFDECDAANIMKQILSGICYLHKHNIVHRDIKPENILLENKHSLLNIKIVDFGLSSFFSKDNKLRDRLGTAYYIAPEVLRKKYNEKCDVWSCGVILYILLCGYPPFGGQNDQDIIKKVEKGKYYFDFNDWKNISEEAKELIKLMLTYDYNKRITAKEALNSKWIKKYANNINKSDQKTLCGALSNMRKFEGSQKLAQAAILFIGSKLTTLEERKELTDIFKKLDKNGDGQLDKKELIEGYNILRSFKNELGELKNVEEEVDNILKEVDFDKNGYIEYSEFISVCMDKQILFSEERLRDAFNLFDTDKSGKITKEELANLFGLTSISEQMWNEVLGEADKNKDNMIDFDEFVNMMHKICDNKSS

SMILES | growth inhibition [1] | inhibition [2] | inhibition [3] [%] | growth inhibition [4] | outcome [5] | outcome [6] | outcome [7] | outcome [8]
Cc1ccc2nc(C)cc(NN=Cc3ccccc3Cl)c2c1 | 62% (active) | 6% | -2 | 100% (active) | inactive | inactive | inactive | inactive
CCOc1ccccc1NC(=O)Nc1ccc2c(c1)CCN(C1CCC1)CC2 | 2% | 15% | -3 | 88% (active) | inactive | inactive | inactive | inactive
O=C(/C=C/c1ccc(Cl)c(Cl)c1)NCCCCCN1CCC(NC(=O)Nc2ccc([N+](=O)[O-])cc2)CC1 | 2% | 20% | 2 | 102% (active) | inactive | inactive | inactive | inactive
N#Cc1ccc(-c2ccc(C(=O)NCCCCN3CCC(c4nc5ccccc5[nH]4)CC3)cc2)cc1 | 13% | 43% | 4 | 92% (active) | inactive | inactive | inactive | inactive
CCCCNC(=O)[C@H](CC1CCCCC1)NC(=O)c1ccc(O)c(-c2ccc(Cl)c(Cl)c2)c1 | 99% (active) | -9% | -1 | 98% (active) | inactive | inactive | inactive | inactive
Cc1nnsc1C(=O)Nc1cccc(-c2ccc(-c3nc4ccc(F)cc4[nH]3)s2)c1 | 22% | 62% (active) | 4 | 89% (active) | inactive | inactive | inactive | inactive
Fc1ccc2nc(-c3cccc(-c4ccc(CNCCc5ccncc5)cc4)c3)[nH]c2c1 | 100% (active) | 44% | 4 | 99% (active) | inactive | inactive | inactive | inactive
O=C(NC12CC3CC(CC(C3)C1)C2)C(=O)c1c[nH]c2ccccc12 | 2% | 16% | 3 | 97% (active) | inactive | inactive | inactive | inactive
COc1c(C2CCN(CCCCNC(=O)c3oc(-c4ccc(Cl)cc4)cc3CO)CC2)ccc2c1CCCC2 | 95% (active) | 80% (active) | 4 | 102% (active) | inactive | inactive | inactive | inactive
Cc1cc(Cl)c(S(=O)(=O)NC(C)(C)C)cc1OCC(=O)NC1CCCCC1 | 53% (active) | 10% | -5 | 93% (active) | inactive | inactive | inactive | inactive
NCCCNc1nccc(N2CCc3ncnc(Nc4ccc(OCc5cccc(F)c5)c(Cl)c4)c3C2)n1 | 93% (active) | 18% | 0 | 98% (active) | inactive | inactive | inactive | inactive
CN(C)C(=O)n1cnc(S(=O)(=O)N(C)c2ccc(Cl)cc2)n1 | 80% (active) | 7% | 3 | 88% (active) | inactive | inactive | inactive | inactive
N#Cc1ccc(CN2CCC(Oc3ccc(NC(=O)c4cccs4)cc3)CC2)cc1 | 82% (active) | 10% | -3 | 83% (active) | inactive | inactive | inactive | inactive
CC1CCCC(NCc2c(O)ccc3ccccc23)C1 (stereo not drawn) | 25% | 10% | 1 | 93% (active) | inactive | inactive | inactive | inactive
Oc1ccc(CN2CC[C@@H](N3CCN(CCc4ccccc4)CC3)[C@H](O)C2)cc1Cl | 77% (active) | 0% | 2 | 100% (active) | inactive | inactive | inactive | inactive
COc1cc2nc(N(C)C)nc(Nc3ccc4c(cnn4Cc4ccccc4)c3)c2cc1OC | 102% (active) | 90% (active) | -4 | 100% (active) | inactive | inactive | inactive | inactive
COc1cc(NC(=O)N2CCc3cc(OC)c(OCCN4CCCCC4)cc32)cc(C(F)(F)F)c1 | 10% | 9% | -3 | 93% (active) | inactive | inactive | inactive | inactive
Cc1cccc(CNc2nc(C)cc(N[C@@H](Cc3ccccc3)C(=O)NCc3cccc(F)c3)n2)c1 | 82% (active) | 39% | -2 | 101% (active) | inactive | inactive | inactive | inactive
O=c1[nH]c2c(cc1CNC1CCCCC1)c(-c1ccc(F)cc1)nn2-c1ccccc1 | 88% (active) | 8% | 6 | 99% (active) | inactive | inactive | inactive | inactive
CCCN(CCC)CCCNc1ccc(C(=O)Nc2ccc(C)c(F)c2)cc1[N+](=O)[O-] | 94% (active) | 33% | 3 | 100% (active) | inactive | inactive | inactive | inactive
O=[N+]([O-])c1cccc(CNCC2CCN(Cc3ccc(C(F)(F)F)cc3)CC2)c1 | 23% | 7% | 2 | 101% (active) | inactive | inactive | inactive | inactive

SMILES | growth inhibition [1] | inhibition [2] | inhibition [3] [%] | growth inhibition [4] | outcome [5] | outcome [6] | outcome [7] | outcome [8]
COc1ccc(CNC(=O)c2cnc3c(O)cccc3c2Nc2cccc(NC(=O)c3ccc(F)cc3)c2)cc1 | 65% (active) | 50% (active) | 2 | 91% (active) | inactive | inactive | inactive | inactive
COc1ccc(OCCn2cc(C(=O)c3ccco3)c3ccccc32)cc1 | 61% (active) | 17% | -1 | 98% (active) | inactive | inactive | inactive | inactive
CC(=O)NCCNc1cc(N2CCc3ncnc(Nc4ccc(OCc5c(F)cccc5F)c(Cl)c4)c3C2)ncn1 | 100% (active) | 55% (active) | 4 | 100% (active) | inactive | inactive | inactive | inactive
COc1ccc(CNC2CCN(C)CC2)cc1-c1ccc(S(=O)(=O)NCCc2ccccn2)s1 | 12% | 6% | 3 | 100% (active) | inactive | inactive | inactive | inactive
Cc1cc(NC(=O)c2ccco2)ccc1OC1CCN(Cc2ccccc2)CC1 | 95% (active) | 3% | -9 | 93% (active) | inactive | inactive | inactive | inactive
Cc1ccc(C)c(-n2c(SCC(=O)Nc3ccc(C(N)=O)cc3)nnc2-c2cccc(Cl)c2)c1 | 91% (active) | 6% | 4 | 92% (active) | inactive | inactive | inactive | inactive
COc1ccc2nccc([C@@H](O)CN3CCC(NCc4cc5c(Cl)cc(Cl)cc5[nH]4)CC3)c2c1 | 86% (active) | 93% (active) | 4 | 101% (active) | inactive | inactive | inactive | inactive
Cc1cccc2[nH]c(-c3ccc(-c4ccc(CN5CCN(CCO)CC5)cc4)cc3)nc12 | 97% (active) | 20% | -4 | 100% (active) | inactive | inactive | inactive | inactive
CC(=O)Nc1ccc(CNC2Cc3ccc(-c4ccc(Cl)c(Cl)c4)cc3C2)cc1 (stereo not drawn) | 7% | 49% | -3 | 89% (active) | inactive | inactive | inactive | inactive
COc1ccc(C2N=C(N)N=C(N)N2c2ccc(Cl)cc2)cc1OC (stereo not drawn) | 4% | 4% | -1 | 85% (active) | inactive | inactive | inactive | inactive
O=C(C1CCCC1)N1CCOC(CCN2CCC(c3ccccc3)CC2)(c2ccc(Cl)c(Cl)c2)C1 (stereo not drawn) | 77% (active) | 16% | 0 | 88% (active) | inactive | inactive | inactive | inactive
Cc1cccc(NC(=O)Nc2ccc(I)c(OCCN(C)C)c2)c1C | 17% | 13% | 1 | 96% (active) | inactive | inactive | inactive | inactive
CO/C(=C\C=C\c1cc2cc(Cl)c(Cl)cc2[nH]1)C(=O)NCCCN(C)CCN(C)c1ccccc1 | 59% (active) | 38% | 0 | 96% (active) | inactive | inactive | inactive | inactive
Cc1cc(C(=O)CN2C(=O)NC3(CCOc4ccccc43)C2=O)c(C)n1Cc1ccc(F)cc1 (stereo not drawn) | 84% (active) | 1% | 0 | 95% (active) | inactive | inactive | inactive | inactive
O=C(/C=C/c1ccc(Cl)c(Cl)c1)NCCCCCN1CCC(NC(=O)c2ccc([N+](=O)[O-])cc2)CC1 | 6% | 36% | -2 | 100% (active) | inactive | inactive | inactive | inactive
O=C(NC1CCCCCC1)[C@@H]1CCCN1C(=O)c1ccc(O)c(-c2ccc(Cl)c(Cl)c2)c1 | 98% (active) | -2% | -7 | 99% (active) | inactive | inactive | inactive | inactive
CN(CCCN(C)c1cc(NC(=O)c2ccc(F)cc2)ccn1)Cc1cccc(O)c1 | 0% | 2% | 1 | 90% (active) | inactive | inactive | inactive | inactive
CS(=O)(=O)c1ccc2nc(-c3cc(-c4cccc(F)c4)cnc3N)[nH]c2c1 | 71% (active) | 33% | 4 | 102% (active) | inactive | inactive | inactive | inactive
CN(C)CCC1CCN(CCS(=O)(=O)c2cccc(Nc3ncc(-c4cccc(F)c4)cn3)c2)CC1 | 12% | 59% (active) | -2 | 96% (active) | inactive | inactive | inactive | inactive
COc1ccccc1N1CCN(CCCCN(C(=O)Nc2cccc(Cl)c2)C(=O)Nc2cccc(Cl)c2)CC1 | 65% (active) | 4% | 7 | 100% (active) | inactive | inactive | inactive | inactive
